Compound activity as filed in PubChem BioAssay.
Compounds with a hit are over-represented: about 17% of the library has one in this group of screens.
DT40 TDP1 no CPT: qHTS for Inhibitors of human tyrosyl-DNA phosphodiesterase 1 (TDP1): qHTS in cells in absence of CPT; DT40 Tdp1-/- hTDP1 cells, no CPT, ATP luminescence, 48 h; Potency, µM (series often up to 46.2 µM), without a hit: at the top dose activity change, negative = growth inhibition, most hits filed as inhibitors; 15% of 420,000 active; AID 686978, 2013; note: % is set by controls: 0 for no effect and ±100 for the full control effect; nearly all actives have a fitted effect of over 55% in size
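Growth kinetics read by CellTiter-Glo luminescence after ≥48 hr at 37 °C. Cells: DT40 Tdp1-/- stably carrying human TDP1, 400 per well, compound exposure in the absence of CPT (DMSO vehicle).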
DT40 TDP1 CPT: DT40-hTDP1 cell growth loss with CPT; 12% of 420,000 active; chicken DT40 Tdp1-/-;hTDP1 cells + 20 nM CPT, ATP luminescence, 48 h; AID 686979; Potency, µM (series often up to 46.2 µM), inactives show top-dose activity change, negative = growth inhibition, actives largely listed as inhibitors; note: % is set by controls: 0 for no effect and ±100 for the full control effect; nearly all actives have a fitted effect of over 55% in size
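Chicken DT40 Tdp1-/- cells stably complemented with human TDP1 were seeded at 400 cells/well in medium containing 20 nM camptothecin, exposed to pin-transferred compounds, and grown at 37 °C for at least 48 hr. Viability was read as ATP luminescence.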
HepG2 tox: HepG2 cytotoxicity, counter-screen for TGF-b inhibitors; HepG2 CAGA-GFP viability, ATP luminescence, 18 h; Potency, µM (titrated, usually from 46.1 µM), for the others: at the top dose activity change, negative = cytotoxicity, actives largely listed as cytotoxic; 0.76% of 410,000 active
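HepG2 CAGA-GFP cells (1000/well, DMEM with 1% FBS) received compound, then TGF-beta at 500 pg/mL final, and were incubated 18 hours at 37 degrees C. Viability was read by CellTiter-Glo luminescence. Media-only wells were set as complete cell-killing and DMSO as no toxicity.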
ATXN2 expr inh: inhibitors of ATXN2 expression | Potency, µM (titrated, usually from 57 µM), for the others: at the top dose activity change, negative = inhibition, usual class: inhibitors | HEK-293 ATXN2-luciferase reporter, luminescence, 24 h | 0.72% of 360,000 active; note: % is set by controls: 0 for no effect and ±100 for the full control effect; nearly all actives have a fitted effect of over 55% in size
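ATXN2-luciferase reporter cells (luciferase flanked by upstream and downstream ATXN2 gene portions) were treated 24 h at 37 °C with compounds at up to 57 uM. SteadyGlo luminescence gave expression; GF-AFC fluorescence gave viability.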
TGFb inhibitor: inhibitors of TGF-b signaling; HepG2 CAGA-GFP TGF-b/SMAD3 reporter, GFP fluorescence, 18 h; TGF-beta stimulated, 500 pg/mL final; Potency, µM (top dose mostly 46.1 µM), inactives show top-dose activity, negative = inhibition, most hits filed as inhibitors; 1.2% of 410,000 active; AID 588855; note: % is set by controls: 0 for no effect and ±100 for the full control effect; nearly all actives have a fitted effect of over 65% in size
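GFP signal (ex488/em500-530) from TGF-beta-stimulated HEPG2 CAGA-GFP cells, 500 pg/mL final, 18 h at 37 degrees C in DMEM plus 1% FBS, normalized to unstimulated and DMSO-stimulated controls.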
ATXN viability: cell viability loss in ATXN counter-screen | S2 cells (HEK-293 line with an ATXN2-luciferase reporter) viability, CellTiter-Fluor protease fluorescence, 24 h | Potency, µM (series often up to 56.7 µM), hits mostly cytotoxic | 0.49% of 400,000 active | AID 651635; note: nearly all actives have a fitted effect of over 40% in size
Numbers without * were called inactive. Calls come from the whole dose curve; as a rule, active = well fitted curve in the direction sought with a large enough effect; inconclusive = small, poorly fitted or top-dose-only effect, or another doubt; inactive = no such curve, though single readings can be large; an effect the other way counts as inactive or inconclusive. Potency is the fitted concentration of half-maximal effect.

CC(C)N1CCN(Cc2cnc(N3CCCC3)s2)CC1CCO (stereo unspecified) was read as DT40 TDP1 no CPT 4%, DT40 TDP1 CPT 8%, HepG2 tox 2%, ATXN2 expr inh 22%, TGFb inhibitor -2% and ATXN viability inactive.
For COc1ccc(S(=O)(=O)N2CCOCC2)cc1NC(=O)[C@@H]1CCCN1C(=O)c1cccs1 the results were DT40 TDP1 no CPT -14%, DT40 TDP1 CPT -2%, HepG2 tox -8%, ATXN2 expr inh -34%, TGFb inhibitor -23% and ATXN viability inconclusive.
`Cc1ccc(-c2cc(C(=O)NCc3ccccc3Cl)c3ccccc3n2)cc1C` gave DT40 TDP1 no CPT inconclusive, DT40 TDP1 CPT 15µM*, HepG2 tox -17%, ATXN2 expr inh -1%, TGFb inhibitor -2% and ATXN viability inactive.
Screening Cc1[nH]nc(-c2cccnc2)c1N=NN(C)C returned DT40 TDP1 no CPT 1.5µM*, DT40 TDP1 CPT 0.82µM*, HepG2 tox 14µM*, ATXN2 expr inh 0% and TGFb inhibitor inconclusive.
`Cc1cc(SCC(=O)c2cccc([N+](=O)[O-])c2)nc(=O)[nH]1` gave DT40 TDP1 no CPT -14%, DT40 TDP1 CPT -25%, HepG2 tox -4%, TGFb inhibitor -4% and ATXN viability inactive.
For O=C(c1ccccc1Br)N1CCn2c1nc1ccccc12 the results were DT40 TDP1 no CPT 1%, DT40 TDP1 CPT 2%, HepG2 tox -1%, ATXN2 expr inh -18%, TGFb inhibitor -1% and ATXN viability inactive.
COCc1cc(O)c(O)c(O)c1-c1c(COC)cc(O)c(O)c1O was read as DT40 TDP1 no CPT 4.5µM*, DT40 TDP1 CPT 5µM*, HepG2 tox -37% and TGFb inhibitor -14%.
CC(C)NC(=O)COc1nncc2ccccc12 was read as DT40 TDP1 no CPT 7%, DT40 TDP1 CPT 24%, HepG2 tox 9%, ATXN2 expr inh 16%, TGFb inhibitor 4% and ATXN viability inactive.
For Cc1cccc(C(=O)Nc2nnc(S(=O)(=O)N3CCC(C)CC3)s2)c1 the results were DT40 TDP1 no CPT inconclusive, DT40 TDP1 CPT inconclusive, HepG2 tox -11%, ATXN2 expr inh -10%, TGFb inhibitor inconclusive and ATXN viability inactive.
O=C(CCNc1ccc(Cc2ccncc2)cc1)c1cccc([N+](=O)[O-])c1 was read as DT40 TDP1 no CPT 16µM*, DT40 TDP1 CPT 18µM*, HepG2 tox -13%, ATXN2 expr inh -30%, TGFb inhibitor -9% and ATXN viability inactive.
CCc1nc(SCC(=O)N2CCc3ccccc32)c2oc3ccccc3c2n1 was read as DT40 TDP1 no CPT 1%, DT40 TDP1 CPT 5%, HepG2 tox 1%, TGFb inhibitor 9% and ATXN viability inactive.
`Cc1c(C(=O)NCC2COc3ccccc3O2)oc2ccc(S(=O)(=O)N(C)C3CCCCC3)cc12` (stereo unspecified) gave DT40 TDP1 no CPT 15µM*, DT40 TDP1 CPT inconclusive, HepG2 tox -3%, ATXN2 expr inh -12%, TGFb inhibitor -8% and ATXN viability inactive.
Screening NS(=O)(=O)c1cccc(NC(=O)CSc2nn(-c3ccccc3)c(=S)s2)c1 returned DT40 TDP1 no CPT inconclusive, DT40 TDP1 CPT 1%, HepG2 tox -8%, ATXN2 expr inh 3%, TGFb inhibitor -9% and ATXN viability inactive.
For Cc1ccc(CNC(=O)c2ccc(CSCc3ccccc3C)o2)cc1 the results were DT40 TDP1 no CPT inconclusive, DT40 TDP1 CPT inconclusive, HepG2 tox -24% and TGFb inhibitor -13%.
COc1ccc(CC(=O)Oc2ccc(Cl)cc2Br)cc1S(=O)(=O)N1CCOCC1 was read as DT40 TDP1 no CPT -19%, DT40 TDP1 CPT -3%, HepG2 tox -45%, ATXN2 expr inh -1%, TGFb inhibitor -12% and ATXN viability inactive.
Screening CCOc1cc2[nH]c(=O)n(CCCC(=O)N3CCN(c4ccc(OC)cc4)CC3)c(=O)c2cc1OCC returned DT40 TDP1 no CPT 21µM*, DT40 TDP1 CPT inconclusive, HepG2 tox 2%, ATXN2 expr inh 9%, TGFb inhibitor -5% and ATXN viability inactive.
COc1ccc(CCNC(=O)c2c(O)nc3c(C)cccn3c2=O)cc1 was read as DT40 TDP1 no CPT inconclusive, DT40 TDP1 CPT 16µM*, HepG2 tox -23%, ATXN2 expr inh -11%, TGFb inhibitor -3% and ATXN viability inactive.
`COCCNC(=S)N1CCN(c2ccc(Cl)cc2)CC1` gave DT40 TDP1 no CPT -40%, DT40 TDP1 CPT -26%, HepG2 tox 2%, ATXN2 expr inh 1%, TGFb inhibitor 5% and ATXN viability inactive.
Cc1nc(C(=O)Nc2ccccc2)sc1C(=O)Nc1ccccc1 was read as DT40 TDP1 no CPT inconclusive, DT40 TDP1 CPT 18µM*, HepG2 tox -14%, ATXN2 expr inh 29%, TGFb inhibitor 2% and ATXN viability inactive.
COc1ccc(CCCc2nnc(SCC(=O)N/N=C\c3ccc(O)c(OC)c3)o2)cc1C was read as DT40 TDP1 no CPT inconclusive, DT40 TDP1 CPT 15µM*, HepG2 tox -13%, ATXN2 expr inh -24%, TGFb inhibitor inconclusive and ATXN viability inconclusive.
For COc1ccc(/C=C/c2nc(C#N)c(N3CCCCCC3)o2)cc1OC the results were DT40 TDP1 no CPT 8.2µM*, DT40 TDP1 CPT 12µM*, HepG2 tox -39% and TGFb inhibitor -34%.
`CC(=O)Oc1ccc(Cn2c(C)c(C(=O)NC3CC3)sc2=O)cc1` gave DT40 TDP1 no CPT -21%, DT40 TDP1 CPT -26%, HepG2 tox 7%, ATXN2 expr inh 10%, TGFb inhibitor 22% and ATXN viability inactive.
Screening Cc1ccc2[nH]c(=O)c3cc(C(=O)N(C)c4ccc(C)c(C)c4)sc3c2c1 returned DT40 TDP1 no CPT 10µM*, DT40 TDP1 CPT 10µM*, HepG2 tox -26%, TGFb inhibitor 1% and ATXN viability inactive.
